The results in this text go back to paper PMC7819943, “Rice protein-binding microarrays: a tool to detect cis-acting elements near promoter regions in rice”.

The full ranking holds about 39,000 sequences; the median of “fluorescence intensity (a.u.)” is about 4,300, and the highest 2% start at about 39,000. Only a selection was taken, and the highest values are over-represented in it overall.

The assay concerns the target T1, OsSMF1 (Oryza sativa, UniProt Q6ZLB0 1-436).
T1 sequence: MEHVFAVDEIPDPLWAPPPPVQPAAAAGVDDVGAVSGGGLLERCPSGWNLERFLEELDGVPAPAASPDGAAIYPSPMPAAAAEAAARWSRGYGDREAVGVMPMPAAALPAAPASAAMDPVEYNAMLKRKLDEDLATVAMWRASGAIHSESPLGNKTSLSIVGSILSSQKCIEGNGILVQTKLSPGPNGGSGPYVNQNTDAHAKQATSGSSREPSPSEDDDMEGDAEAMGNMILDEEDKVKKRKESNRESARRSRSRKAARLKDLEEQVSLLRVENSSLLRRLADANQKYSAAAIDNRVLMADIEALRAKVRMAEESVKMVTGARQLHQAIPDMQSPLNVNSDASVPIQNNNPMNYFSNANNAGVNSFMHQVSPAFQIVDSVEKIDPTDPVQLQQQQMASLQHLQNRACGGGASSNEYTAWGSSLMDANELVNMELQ
The assay is described as follows: protein-binding microarray (RPBM); PBS, 2% BSA, 51.3 ng/ul salmon testes DNA, 50 uM zinc acetate, 200 nM TF, 25 C, 1 h; high values mean tight binding. As to conditions: protein: recombinant; tags: N-terminal polyhistidine and DsRed monomer fusion (pET32a); chain copies: 2; label: CyDye5-dUTP incorporated in the synthesized complementary strand; 3' TTTTT single-stranded linker to array surface; dsDNA, one strand shown. Put shortly: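 In PBS with 2% BSA, salmon testes DNA and 50 µM zinc acetate, 200 nM protein was incubated on a custom Agilent array at 25 °C for 1 h and then washed off. The array had been made double-stranded by primer extension with Cy5-dUTP and blocked with 2% BSA. The proteins were transcription factors fused N-terminally to polyhistidine and DsRed, expressed in E. coli BL21-CodonPlus and purified on Ni–NTA. The binding signal is per-feature fluorescence intensity (arbitrary units) from an Axon 4000B scanner.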
Consider “GCTGCACGGCCGCGGCGTGGCGCTGACGGCGACGGTGAGGCGGAGTCACCTAGTGCAG”, for which the binding signal is 5740 fluorescence intensity (a.u.). In the case of “GCCAATGCCATGTCCTCTGCGGCCTGCTTGCTGGTGAACTCGGAGTCACCTAGTGCAG” it was 46600 fluorescence intensity (a.u.). “ATTTCATCCTTATTAGGGCCTATTTGGAGCATTGGCAGGGCGGAGTCACCTAGTGCAG”: the binding signal is 3750 fluorescence intensity (a.u.). As to “AGCTCAGCTCTCTCTGCTCTGCTCTTTGCTCGATAACGACCGGAGTCACCTAGTGCAG”, the binding signal is 33600 fluorescence intensity (a.u.). With “GTAAGGCGTCCATGTGATGTCATTGTTGATGGGCAAGTGCCGGAGTCACCTAGTGCAG”, the binding signal was 6430 fluorescence intensity (a.u.). The same measure for “AACCAGCCACGTAGGCGCCACGTCAGCCAAAACTGCTATCCGGAGTCACCTAGTGCAG”: 35900 fluorescence intensity (a.u.); for “TCTCCCCTCTCCTTCCTCCTCTCCTTTCCCCTCCTCTCTTCGGAGTCACCTAGTGCAG”: 17100 fluorescence intensity (a.u.). The same measure for “AGAAATTGAATTGCTTGCTACAGAGAAGCTAGAAGAGTTTCGGAGTCACCTAGTGCAG”: 64800 fluorescence intensity (a.u.); for “ATTTCAATGTCAAGATGAGAAGGGAATTTAAGAGCCTGCACGGAGTCACCTAGTGCAG”: 22800 fluorescence intensity (a.u.); for “GAAGGAGAGGAGGAGAGGAGAGGAGAGAGGGAGGCAGCAGCGGAGTCACCTAGTGCAG”: 3280 fluorescence intensity (a.u.). In the case of “CGAACCGATGGTTGTGATTGTACGTGTCTACCTGATACGTCGGAGTCACCTAGTGCAG” it was 5940 fluorescence intensity (a.u.); in that of “CTCGCTGCTTCGCCCGCCACGTCACCCTCCTCCTCCTCCCCGGAGTCACCTAGTGCAG”, 62000 fluorescence intensity (a.u.). With “GACGATCAAGATCGACACGACCAACGTGGCATGTTGCGTACGGAGTCACCTAGTGCAG”, the binding signal was 9470 fluorescence intensity (a.u.).

As to “CAGGCCAGAACAACTGCTCGGCCCGATAGGAGGGCCTACTCGGAGTCACCTAGTGCAG”, the binding signal was 55800 fluorescence intensity (a.u.). The same measure for “GTTGACCCGCAGTTCCCCTTTGTTTTCCACGTGTTTCTTCCGGAGTCACCTAGTGCAG”: 7790 fluorescence intensity (a.u.); for “CTGCCGGTGGACGGCGGCGGAGAGCTGACTAGCCGAGCCGCGGAGTCACCTAGTGCAG”: 3520 fluorescence intensity (a.u.).

In the case of “TGTTGCTCGGCCAAACGTACACACAGTTCGTTATATATCGCGGAGTCACCTAGTGCAG”, the binding signal is 12100 fluorescence intensity (a.u.). As for “TTTAACTATGAGAATATATAGTACGTGTTGAGACATGAAACGGAGTCACCTAGTGCAG”, the binding signal was 27800 fluorescence intensity (a.u.). In the case of “GCAGTAGACACGACGTACTTGTCAATGGTGAGGCATTTATCGGAGTCACCTAGTGCAG” it was 3350 fluorescence intensity (a.u.); in that of “ATTGACATGGAGTCATGGACACTCTCCCTGCCTCCTCCCTCGGAGTCACCTAGTGCAG”, 3370 fluorescence intensity (a.u.); in that of “CAGAAAACAATAGTTATATTTAAGATGGGACGAATGGAGTCGGAGTCACCTAGTGCAG”, 53100 fluorescence intensity (a.u.). In the case of “TCTTCATGTAGTCAGCATACATCTGTCACAGCCACAGACACGGAGTCACCTAGTGCAG” it was 4480 fluorescence intensity (a.u.).

On to “CTCTCTCTCTCTCTCTCTCTCTCTCTTGCCATTTAAAAGACGGAGTCACCTAGTGCAG”, for which the binding signal was 4760 fluorescence intensity (a.u.). On to “CTGCGGTTGCATTGCATGGAGATGGACCCTCAACCAGCTACGGAGTCACCTAGTGCAG”, for which the binding signal was 3700 fluorescence intensity (a.u.). The same measure for “CAGTTGACCGCCACGTAGAACCTGTTCCTCCAGCTCACCACGGAGTCACCTAGTGCAG”: 9340 fluorescence intensity (a.u.); for “ATGTGACTGAAAAGTTGTGTGTGTATGACAGGTTGATGTGCGGAGTCACCTAGTGCAG”: 3800 fluorescence intensity (a.u.). For the sequence “CCTATTCCTTGTCACTATGACACCGTCATATATCTATGCACGGAGTCACCTAGTGCAG”, the binding signal is 3420 fluorescence intensity (a.u.). In the case of “CGGCGCAGATCCGGCGAGCGGCGGCGGCGGAAGCTGATGGCGGAGTCACCTAGTGCAG” it was 39900 fluorescence intensity (a.u.). Consider “TTCCAACACTAGGATGGTATATGAACCACCAGGATACAAACGGAGTCACCTAGTGCAG”, for which the binding signal was 41800 fluorescence intensity (a.u.). The same measure for “CGAGATATAATTGCCATGTCATTGCCACGTCAATGTCACGCGGAGTCACCTAGTGCAG”: 49600 fluorescence intensity (a.u.).
